# Experiments:
# Experiment in all cases: DAPPL (digital affinity profiling via proximity ligation, sequencing); 10 mM Tris-HCl pH 7.5, 50 mM NaCl, 1 mM DTT, 4% glycerol, room temperature, 30 min; GST-TFs on glutathione beads, 16-mer random dsDNA library, 0.1% formaldehyde crosslink after washing; high values mean tight binding
# Details in all cases: protein: recombinant; tags: N-terminal GST; dsDNA, one strand shown
# FLI1 = target: T1, FLI1 (Homo sapiens, UniProt Q01543 1-452)
# T1 sequence: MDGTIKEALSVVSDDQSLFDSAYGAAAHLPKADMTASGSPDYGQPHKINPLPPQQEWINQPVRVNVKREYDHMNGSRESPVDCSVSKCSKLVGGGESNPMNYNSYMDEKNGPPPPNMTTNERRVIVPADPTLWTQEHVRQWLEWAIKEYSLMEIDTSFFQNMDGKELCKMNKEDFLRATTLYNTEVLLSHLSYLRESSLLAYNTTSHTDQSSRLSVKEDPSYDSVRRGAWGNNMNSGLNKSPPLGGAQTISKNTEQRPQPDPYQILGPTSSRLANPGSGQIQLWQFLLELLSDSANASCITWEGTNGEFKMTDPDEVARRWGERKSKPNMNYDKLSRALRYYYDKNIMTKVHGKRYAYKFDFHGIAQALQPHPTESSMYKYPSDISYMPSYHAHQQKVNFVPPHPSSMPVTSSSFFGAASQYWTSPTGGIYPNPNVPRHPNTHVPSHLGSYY
# How it was run: (§1)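 After expression in yeast as GST fusions, human transcription factors were bound to glutathione beads, DNA-barcoded and mixed with a tag-only sample. The pools were incubated with 200 nmole of a 16-mer random double-stranded DNA library in Tris/NaCl/DTT/glycerol buffer (30 min, room temperature), washed and crosslinked with 0.1% formaldehyde. Proximity ligation with BsaI/T4 ligase ran for 1 h at 37 °C, before PCR amplification and sequencing on an Illumina NextSeq500. Binding signal is a hexamer's read frequency for a factor divided by its frequency for the tag-only sample.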
# ELK1 = target: T2, ELK1 (Homo sapiens, UniProt P19419 1-428)
# T2 sequence: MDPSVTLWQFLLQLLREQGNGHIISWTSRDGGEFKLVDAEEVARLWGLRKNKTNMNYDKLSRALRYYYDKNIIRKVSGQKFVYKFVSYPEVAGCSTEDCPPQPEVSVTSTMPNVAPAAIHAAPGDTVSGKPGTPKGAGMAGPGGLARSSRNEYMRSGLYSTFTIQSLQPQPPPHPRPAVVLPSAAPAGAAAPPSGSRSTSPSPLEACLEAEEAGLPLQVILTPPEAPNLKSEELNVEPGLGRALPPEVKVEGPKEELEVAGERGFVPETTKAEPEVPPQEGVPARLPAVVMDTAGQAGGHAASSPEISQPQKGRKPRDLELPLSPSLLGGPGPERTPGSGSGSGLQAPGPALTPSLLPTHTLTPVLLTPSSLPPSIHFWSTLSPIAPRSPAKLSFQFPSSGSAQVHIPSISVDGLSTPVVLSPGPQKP
# How it was run: as §1
# GABPA = target: T3, GABPA (Homo sapiens, UniProt Q06546 1-454)
# T3 sequence: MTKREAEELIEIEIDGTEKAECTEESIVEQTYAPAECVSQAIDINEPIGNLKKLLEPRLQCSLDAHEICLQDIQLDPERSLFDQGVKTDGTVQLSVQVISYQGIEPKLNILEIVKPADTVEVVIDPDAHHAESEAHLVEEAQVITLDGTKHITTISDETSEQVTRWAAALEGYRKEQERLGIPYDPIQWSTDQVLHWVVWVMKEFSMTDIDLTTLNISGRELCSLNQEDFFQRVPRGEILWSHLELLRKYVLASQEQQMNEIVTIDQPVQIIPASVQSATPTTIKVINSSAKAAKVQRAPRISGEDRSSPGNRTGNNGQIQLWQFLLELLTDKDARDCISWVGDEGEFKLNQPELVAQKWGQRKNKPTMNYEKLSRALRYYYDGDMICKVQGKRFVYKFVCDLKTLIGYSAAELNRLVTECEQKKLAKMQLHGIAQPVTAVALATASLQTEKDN
# How it was run: as §1
# ERG = target: T4, ERG (Homo sapiens, UniProt P11308 1-479)
# T4 sequence: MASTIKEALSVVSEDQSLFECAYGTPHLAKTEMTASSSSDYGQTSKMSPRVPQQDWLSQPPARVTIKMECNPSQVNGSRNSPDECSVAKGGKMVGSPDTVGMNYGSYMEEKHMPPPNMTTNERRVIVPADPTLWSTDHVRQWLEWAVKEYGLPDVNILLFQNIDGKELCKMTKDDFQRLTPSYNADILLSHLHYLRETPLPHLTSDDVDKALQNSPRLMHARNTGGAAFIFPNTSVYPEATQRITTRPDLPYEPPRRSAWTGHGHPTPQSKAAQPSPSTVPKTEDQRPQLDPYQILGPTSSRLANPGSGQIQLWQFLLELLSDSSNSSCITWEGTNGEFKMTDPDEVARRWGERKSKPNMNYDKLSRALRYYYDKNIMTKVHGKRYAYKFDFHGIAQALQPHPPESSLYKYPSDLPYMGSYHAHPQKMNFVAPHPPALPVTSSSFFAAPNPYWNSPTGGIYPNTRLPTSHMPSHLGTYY
# How it was run: as §1
# ELF1 = ELF1 (Homo sapiens, UniProt P32519 1-619)
# How it was run: as §1
# EHF = target: T5, EHF (Homo sapiens, UniProt Q9NZC4 1-300)
# T5 sequence: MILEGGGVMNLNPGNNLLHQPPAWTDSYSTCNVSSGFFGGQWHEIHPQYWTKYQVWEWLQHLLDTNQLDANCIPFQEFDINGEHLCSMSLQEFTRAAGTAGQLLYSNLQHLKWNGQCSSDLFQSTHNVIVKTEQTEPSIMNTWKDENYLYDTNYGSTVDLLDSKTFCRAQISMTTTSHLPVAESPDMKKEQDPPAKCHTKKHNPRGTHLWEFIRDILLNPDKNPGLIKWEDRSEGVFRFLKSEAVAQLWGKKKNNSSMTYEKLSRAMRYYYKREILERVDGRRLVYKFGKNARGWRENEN
# How it was run: as §1
# SPI1 = SPI1 (Homo sapiens, UniProt P17947 1-270)
# How it was run: as §1
# SPIB = SPIB (Homo sapiens, UniProt Q01892 1-262)
# How it was run: as §1
# ELK3 = target: T6, ELK3 (Homo sapiens, UniProt P41970 1-407)
# T6 sequence: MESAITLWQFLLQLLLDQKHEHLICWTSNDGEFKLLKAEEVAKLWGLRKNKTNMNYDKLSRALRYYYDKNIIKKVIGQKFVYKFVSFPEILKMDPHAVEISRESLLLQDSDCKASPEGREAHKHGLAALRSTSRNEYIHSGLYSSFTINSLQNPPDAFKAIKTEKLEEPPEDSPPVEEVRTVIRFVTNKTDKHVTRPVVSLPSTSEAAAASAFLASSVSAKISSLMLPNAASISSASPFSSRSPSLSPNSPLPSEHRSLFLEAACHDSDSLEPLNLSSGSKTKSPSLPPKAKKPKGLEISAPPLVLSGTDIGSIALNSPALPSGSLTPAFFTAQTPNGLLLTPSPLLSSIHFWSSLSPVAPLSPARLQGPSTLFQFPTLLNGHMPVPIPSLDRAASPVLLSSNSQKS
# How it was run: as §1
# FEV = target: T7, FEV (Homo sapiens, UniProt Q99581 1-238)
# T7 sequence: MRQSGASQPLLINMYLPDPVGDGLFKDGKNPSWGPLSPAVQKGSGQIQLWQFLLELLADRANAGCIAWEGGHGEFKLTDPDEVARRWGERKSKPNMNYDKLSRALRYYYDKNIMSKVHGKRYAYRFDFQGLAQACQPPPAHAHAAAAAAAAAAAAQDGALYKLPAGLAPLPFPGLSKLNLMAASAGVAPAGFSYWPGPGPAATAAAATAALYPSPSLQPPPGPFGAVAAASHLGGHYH
# How it was run: as §1
# ETV5 = ETV5 (Homo sapiens, UniProt P41161 1-510)
# How it was run: as §1
# SPIC = target: T8, SPIC (Homo sapiens, UniProt Q8N5J4 1-248)
# T8 sequence: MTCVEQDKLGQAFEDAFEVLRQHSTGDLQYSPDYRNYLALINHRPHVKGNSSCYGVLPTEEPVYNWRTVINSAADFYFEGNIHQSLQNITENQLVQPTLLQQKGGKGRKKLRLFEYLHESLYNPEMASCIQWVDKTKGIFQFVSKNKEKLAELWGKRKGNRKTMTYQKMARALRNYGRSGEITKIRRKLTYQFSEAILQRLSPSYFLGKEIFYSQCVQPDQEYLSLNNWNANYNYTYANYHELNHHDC
# How it was run: as §1
# ELF4 = ELF4 (Homo sapiens, UniProt Q99607 1-663)
# How it was run: as §1
# ETV1 = ETV1 (Homo sapiens, UniProt P50549 1-477)
# How it was run: as §1
# ERF = target: T9, ERF (Homo sapiens, UniProt P50548 1-548)
# T9 sequence: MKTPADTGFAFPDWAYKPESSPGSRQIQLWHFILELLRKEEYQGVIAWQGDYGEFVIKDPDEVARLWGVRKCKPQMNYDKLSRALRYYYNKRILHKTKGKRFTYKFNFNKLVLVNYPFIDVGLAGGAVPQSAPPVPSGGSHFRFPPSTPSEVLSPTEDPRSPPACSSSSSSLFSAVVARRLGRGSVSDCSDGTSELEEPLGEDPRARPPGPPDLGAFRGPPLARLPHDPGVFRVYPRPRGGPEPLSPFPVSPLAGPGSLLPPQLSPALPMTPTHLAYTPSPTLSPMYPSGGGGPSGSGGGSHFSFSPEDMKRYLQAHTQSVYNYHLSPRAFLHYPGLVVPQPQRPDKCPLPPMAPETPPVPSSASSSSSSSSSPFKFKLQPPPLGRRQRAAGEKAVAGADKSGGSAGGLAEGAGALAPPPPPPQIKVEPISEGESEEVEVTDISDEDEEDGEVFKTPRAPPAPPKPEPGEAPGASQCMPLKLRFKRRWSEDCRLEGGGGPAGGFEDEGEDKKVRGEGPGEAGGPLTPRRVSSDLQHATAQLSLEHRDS
# How it was run: as §1
# ETV3L = target: T10, ETV3L (Homo sapiens, UniProt Q6ZN32 1-361)
# T10 sequence: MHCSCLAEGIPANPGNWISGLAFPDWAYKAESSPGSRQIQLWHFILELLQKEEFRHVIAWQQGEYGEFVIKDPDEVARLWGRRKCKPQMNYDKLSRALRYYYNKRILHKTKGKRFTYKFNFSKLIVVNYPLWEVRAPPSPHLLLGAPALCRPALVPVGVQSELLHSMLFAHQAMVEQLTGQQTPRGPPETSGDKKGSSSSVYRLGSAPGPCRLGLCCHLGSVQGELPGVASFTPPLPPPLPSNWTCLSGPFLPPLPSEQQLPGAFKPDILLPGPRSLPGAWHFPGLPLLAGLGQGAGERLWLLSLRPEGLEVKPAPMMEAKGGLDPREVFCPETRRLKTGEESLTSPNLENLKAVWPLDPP
# How it was run: as §1
# ETS2 = target: T11, ETS2 (Homo sapiens, UniProt P15036 1-469)
# T11 sequence: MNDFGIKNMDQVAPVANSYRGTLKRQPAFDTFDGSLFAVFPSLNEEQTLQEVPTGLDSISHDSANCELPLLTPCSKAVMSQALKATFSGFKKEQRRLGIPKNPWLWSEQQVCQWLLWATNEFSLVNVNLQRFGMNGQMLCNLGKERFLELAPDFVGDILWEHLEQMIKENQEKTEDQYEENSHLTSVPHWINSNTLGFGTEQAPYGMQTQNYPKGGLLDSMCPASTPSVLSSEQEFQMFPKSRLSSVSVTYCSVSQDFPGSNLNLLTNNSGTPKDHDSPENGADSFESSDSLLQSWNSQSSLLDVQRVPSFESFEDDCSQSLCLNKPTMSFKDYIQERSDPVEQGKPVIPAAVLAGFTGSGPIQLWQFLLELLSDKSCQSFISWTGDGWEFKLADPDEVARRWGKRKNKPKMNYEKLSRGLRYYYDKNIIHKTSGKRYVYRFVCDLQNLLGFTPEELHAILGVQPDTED
# How it was run: as §1
# SPDEF = target: T12, SPDEF (Homo sapiens, UniProt O95238 1-335)
# T12 sequence: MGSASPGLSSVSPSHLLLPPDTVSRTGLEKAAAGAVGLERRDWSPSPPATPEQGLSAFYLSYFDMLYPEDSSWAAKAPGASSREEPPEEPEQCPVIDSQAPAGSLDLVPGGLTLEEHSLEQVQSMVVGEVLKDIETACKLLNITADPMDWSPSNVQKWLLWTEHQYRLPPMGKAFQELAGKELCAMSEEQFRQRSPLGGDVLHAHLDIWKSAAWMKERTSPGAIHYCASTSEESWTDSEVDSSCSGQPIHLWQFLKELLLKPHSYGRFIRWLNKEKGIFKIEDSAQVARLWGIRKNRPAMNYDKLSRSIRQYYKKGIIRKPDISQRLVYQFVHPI
# How it was run: as §1
# ETV3 = target: T13, ETV3 (Homo sapiens, UniProt P41162-2 1-143)
# T13 sequence: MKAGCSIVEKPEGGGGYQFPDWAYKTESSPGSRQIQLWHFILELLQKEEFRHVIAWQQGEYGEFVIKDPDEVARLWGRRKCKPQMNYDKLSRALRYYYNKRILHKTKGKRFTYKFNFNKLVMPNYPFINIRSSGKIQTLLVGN
# How it was run: as §1
# Sequence of ETV5 (P41161 whole entry): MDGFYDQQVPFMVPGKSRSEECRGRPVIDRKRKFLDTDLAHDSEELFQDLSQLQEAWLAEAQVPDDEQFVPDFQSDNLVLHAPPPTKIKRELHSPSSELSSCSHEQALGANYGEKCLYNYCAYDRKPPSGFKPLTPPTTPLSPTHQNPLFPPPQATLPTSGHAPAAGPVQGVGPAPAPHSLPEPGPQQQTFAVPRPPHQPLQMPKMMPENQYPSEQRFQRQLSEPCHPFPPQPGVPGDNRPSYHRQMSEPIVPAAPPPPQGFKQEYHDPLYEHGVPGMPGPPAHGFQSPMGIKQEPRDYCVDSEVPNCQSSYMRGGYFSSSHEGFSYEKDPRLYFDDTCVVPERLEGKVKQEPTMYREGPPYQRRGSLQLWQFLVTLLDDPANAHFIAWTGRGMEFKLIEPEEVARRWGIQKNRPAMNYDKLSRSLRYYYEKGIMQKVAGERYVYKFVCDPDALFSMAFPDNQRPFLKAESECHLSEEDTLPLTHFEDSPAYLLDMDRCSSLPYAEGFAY
# Sequence of SPIB (Q01892 whole entry): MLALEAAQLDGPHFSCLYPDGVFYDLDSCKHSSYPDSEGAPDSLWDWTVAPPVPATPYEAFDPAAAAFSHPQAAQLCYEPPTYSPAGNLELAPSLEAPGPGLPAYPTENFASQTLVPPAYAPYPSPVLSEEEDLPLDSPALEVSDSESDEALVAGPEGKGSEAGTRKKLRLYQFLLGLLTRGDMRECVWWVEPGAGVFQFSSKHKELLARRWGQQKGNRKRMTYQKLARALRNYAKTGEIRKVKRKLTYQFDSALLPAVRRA
# Sequence of ELF1 (P32519 whole entry): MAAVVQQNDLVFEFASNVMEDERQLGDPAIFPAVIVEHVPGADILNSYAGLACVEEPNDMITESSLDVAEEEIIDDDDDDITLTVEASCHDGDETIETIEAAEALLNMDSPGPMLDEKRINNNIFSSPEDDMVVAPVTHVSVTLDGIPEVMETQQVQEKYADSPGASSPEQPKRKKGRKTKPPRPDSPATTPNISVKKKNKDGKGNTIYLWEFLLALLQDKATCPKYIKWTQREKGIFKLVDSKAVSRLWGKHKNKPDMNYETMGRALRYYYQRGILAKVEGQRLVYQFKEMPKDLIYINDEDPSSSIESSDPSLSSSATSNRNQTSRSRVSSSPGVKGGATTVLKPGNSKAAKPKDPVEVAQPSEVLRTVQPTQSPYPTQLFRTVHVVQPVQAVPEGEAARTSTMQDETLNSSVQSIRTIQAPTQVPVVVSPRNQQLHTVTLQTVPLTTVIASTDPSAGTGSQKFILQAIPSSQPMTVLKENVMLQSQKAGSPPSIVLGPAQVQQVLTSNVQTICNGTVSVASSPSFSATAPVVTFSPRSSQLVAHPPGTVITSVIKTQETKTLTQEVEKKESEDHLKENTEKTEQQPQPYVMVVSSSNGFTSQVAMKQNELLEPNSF
# Sequence of ELF4 (Q99607 whole entry): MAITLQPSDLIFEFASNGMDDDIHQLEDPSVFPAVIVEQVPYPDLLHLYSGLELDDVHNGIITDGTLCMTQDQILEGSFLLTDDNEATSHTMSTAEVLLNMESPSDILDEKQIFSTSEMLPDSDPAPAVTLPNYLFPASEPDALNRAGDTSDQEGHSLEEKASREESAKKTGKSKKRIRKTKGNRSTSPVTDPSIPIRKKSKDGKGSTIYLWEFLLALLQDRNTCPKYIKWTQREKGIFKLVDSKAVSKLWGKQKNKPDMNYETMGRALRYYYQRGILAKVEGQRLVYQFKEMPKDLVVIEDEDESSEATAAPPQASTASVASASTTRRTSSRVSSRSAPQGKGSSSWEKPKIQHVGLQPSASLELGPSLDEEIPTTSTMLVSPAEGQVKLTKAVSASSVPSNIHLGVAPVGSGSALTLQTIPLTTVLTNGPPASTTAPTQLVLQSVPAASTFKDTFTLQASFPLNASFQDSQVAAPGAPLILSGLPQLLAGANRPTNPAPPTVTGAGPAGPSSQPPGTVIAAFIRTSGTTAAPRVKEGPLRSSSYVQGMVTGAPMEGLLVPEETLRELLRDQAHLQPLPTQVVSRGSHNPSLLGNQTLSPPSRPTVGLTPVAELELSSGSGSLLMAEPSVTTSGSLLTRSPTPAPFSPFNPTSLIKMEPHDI
# Sequence of ETV1 (P50549 whole entry): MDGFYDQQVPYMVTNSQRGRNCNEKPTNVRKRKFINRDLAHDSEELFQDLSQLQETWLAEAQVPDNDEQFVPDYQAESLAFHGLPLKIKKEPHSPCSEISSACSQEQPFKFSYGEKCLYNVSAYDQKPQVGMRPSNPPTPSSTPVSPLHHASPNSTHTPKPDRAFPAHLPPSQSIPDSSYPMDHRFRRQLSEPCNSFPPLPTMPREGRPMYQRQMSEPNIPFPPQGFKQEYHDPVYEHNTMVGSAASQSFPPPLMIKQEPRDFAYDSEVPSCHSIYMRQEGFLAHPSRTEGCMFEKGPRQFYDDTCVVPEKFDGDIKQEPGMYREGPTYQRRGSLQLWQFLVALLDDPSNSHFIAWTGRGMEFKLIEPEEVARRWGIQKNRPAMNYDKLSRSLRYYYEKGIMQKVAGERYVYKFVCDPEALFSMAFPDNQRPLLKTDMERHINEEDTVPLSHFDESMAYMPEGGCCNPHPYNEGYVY
sequence,measurement,setting,value
GCTGCG,binding signal,FLI1,"1.01 fold enrichment (6-mer frequency, TF over GST control)"
same,binding signal,ELK1,"1.12 fold enrichment (6-mer frequency, TF over GST control)"
same,binding signal,GABPA,"1.1 fold enrichment (6-mer frequency, TF over GST control)"
same,binding signal,ERG,"1.09 fold enrichment (6-mer frequency, TF over GST control)"
same,binding signal,ELF1,"1.13 fold enrichment (6-mer frequency, TF over GST control)"
same,binding signal,EHF,"1.21 fold enrichment (6-mer frequency, TF over GST control)"
same,binding signal,SPI1,"1.08 fold enrichment (6-mer frequency, TF over GST control)"
same,binding signal,SPIB,"1.08 fold enrichment (6-mer frequency, TF over GST control)"
same,binding signal,ELK3,"1.04 fold enrichment (6-mer frequency, TF over GST control)"
same,binding signal,FEV,"1.1 fold enrichment (6-mer frequency, TF over GST control)"
same,binding signal,ETV5,"1.12 fold enrichment (6-mer frequency, TF over GST control)"
same,binding signal,SPIC,"1.08 fold enrichment (6-mer frequency, TF over GST control)"
same,binding signal,ELF4,"1.1 fold enrichment (6-mer frequency, TF over GST control)"
same,binding signal,ETV1,"1.16 fold enrichment (6-mer frequency, TF over GST control)"
same,binding signal,ERF,"1.08 fold enrichment (6-mer frequency, TF over GST control)"
same,binding signal,ETV3L,"1.13 fold enrichment (6-mer frequency, TF over GST control)"
same,binding signal,ETS2,"1.14 fold enrichment (6-mer frequency, TF over GST control)"
same,binding signal,SPDEF,"1.02 fold enrichment (6-mer frequency, TF over GST control)"
same,binding signal,ETV3,"1.07 fold enrichment (6-mer frequency, TF over GST control)"
